Tests used:
[1] = target: T1, Aspartate--tRNA(Asp/Asn) ligase (Mycobacterium tuberculosis (strain ATCC 25618 / H37Rv)) (UniProt P9WFW3); assay: Assay for Asp RNA synthetase-1 from Mycobacterium tuberculosis; format: functional; design: scale not given: direction of the effect not stated beside the values; conditions: 30 µM; further: in the data most compounds retested in dose-response had high values
T1 sequence (whole entry): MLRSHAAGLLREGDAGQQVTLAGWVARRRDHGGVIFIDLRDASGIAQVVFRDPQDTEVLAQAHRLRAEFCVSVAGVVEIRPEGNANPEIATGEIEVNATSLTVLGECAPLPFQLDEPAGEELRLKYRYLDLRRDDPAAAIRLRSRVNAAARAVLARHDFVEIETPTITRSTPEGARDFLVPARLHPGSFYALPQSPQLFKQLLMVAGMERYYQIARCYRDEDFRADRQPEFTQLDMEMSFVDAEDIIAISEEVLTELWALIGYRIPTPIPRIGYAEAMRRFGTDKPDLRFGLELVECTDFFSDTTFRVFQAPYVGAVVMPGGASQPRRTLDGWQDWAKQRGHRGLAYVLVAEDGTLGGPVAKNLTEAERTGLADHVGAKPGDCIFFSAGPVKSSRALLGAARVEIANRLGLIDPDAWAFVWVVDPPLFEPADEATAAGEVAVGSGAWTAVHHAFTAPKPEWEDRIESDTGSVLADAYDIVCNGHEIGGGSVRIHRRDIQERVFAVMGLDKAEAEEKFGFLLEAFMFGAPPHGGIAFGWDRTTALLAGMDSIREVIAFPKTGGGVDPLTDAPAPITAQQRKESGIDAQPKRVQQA

[2] = target: Shiga toxin 2 (Escherichia coli O157:H7) (UniProt P09385+P09386); assay: E. coli 0.157:H7 Shiga Toxin SOP - stx2 screening assay; format: functional; design: scale not given: direction of the effect not stated beside the values; conditions: 30 µM

Row | Structure (SMILES) | Percent Effect [1] [%] | Percent Effect [2] [%]
1 | CCC(CNC(=O)c1cc(OC)ccc1Br)N1CCc2ccccc2C1 (configuration not stated) | 4.47 | 9.68
2 | CN(C)CC(=O)N1CCC2(CC(=O)N(c3cccc(C#N)c3)C2)C1 (configuration not stated) | 7.58 | 1.05
3 | O=C(CCN1CCCN(c2nccs2)CC1)Nc1ccccc1 | -1.81 | -52.2
4 | O=C1CC2(CCCCC2)CC(=O)N1CC(O)COCc1ccc(Cl)cc1 (configuration not stated) | 0.607 | 11
5 | O=C([C@H]1CN(CCc2ccccc2)C[C@H]2OCC[C@@H]12)N1CCCO1 | 1.78 | -9.29
6 | Cn1cc(CCNC(=O)NCc2nnc3n2CCC3)cn1 | -2 | 5.89
7 | COc1ccc(C(=O)N2CCCC(CNS(C)(=O)=O)C2)cc1F (configuration not stated) | 1.03 | 22.9
8 | CN(C)CCN1C[C@@H]2CN(C(=O)c3ccsc3)C[C@@H]2C1=O | -4.34 | -40.9
9 | COCCN1C(=O)CO[C@H]2CN(Cc3c[nH]nc3-c3ccccc3)C[C@@H]21 | -1.03 | 7.69
10 | CC(C)N(C)Cc1cn2c(n1)CN(C(=O)Cc1ccsc1)CC2 | 2.92 | -5.19
11 | CC(=O)N(C)c1nc(CN2CCOC(Cn3cccn3)C2)cs1 (configuration not stated) | 3.18 | -10.3
12 | Cc1nccnc1N1CC[C@@H](NC(=O)c2cnccn2)[C@H](O)C1 | 3.96 | -24.4
13 | Cc1cc(C)nc(N2CCN(C(=O)c3cc(Cl)c[nH]3)CC2)n1 | 1.48 | -6.42
14 | Cc1ccoc1C(=O)NC1CCN(Cc2cccc3c2OCCO3)CC1 | -2.4 | -34.8
15 | COc1cc(CNCc2c(C(C)C)nn(C)c2N(C)C)ccn1 | 0.522 | 22.2
16 | O=C(NCc1cc[nH]n1)N1CCN(c2ccccc2Cl)CC1 | 0.562 | 11.5
17 | CCN(CC(=O)NC(C)C)S(=O)(=O)N1CCCCCC1 | -4.33 | -4.09
18 | CCC1=N[C@@]2(CC[C@@H]3CN(CC4CC4)C[C@@H]32)C(=O)N1C | -1.79 | 6.84
19 | CC(O)CN1CCN(C(=O)c2ccc(Cn3cccn3)cc2)CC1 (configuration not stated) | 5.51 | 14.6
20 | CC(C)c1nccn1-c1cccc(C2CCCN(C3CCCC3)C2)n1 (configuration not stated) | 3.46 | 3.04
21 | Cc1cc(C)cc(N(C)S(=O)(=O)c2cc(C(=O)O)cs2)c1 | 2.79 | -3.14
22 | CN1CC2(CCN(Cc3ccoc3)CC2)COc2ccccc2S1(=O)=O | -0.268 | -18.6
23 | CC(C)(C)C(=O)N1C[C@H](c2ccsc2)[C@H]2CN(Cc3cccs3)CC[C@H]21 | -0.28 | -20.2
24 | CCCc1cc(C(=O)N2CCCC(n3ccnc3C)C2)[nH]n1 (configuration not stated) | -3 | -5.55
25 | O=C(NCCn1ccnc1)NCC(c1ccco1)N1CCCCC1 (configuration not stated) | 1.79 | 22.2
26 | Cn1ccc(C(=O)N2CCCC(Cc3cccc4ncccc34)C2)n1 (configuration not stated) | -2.07 | -7.58

Row | Structure (SMILES) | Percent Effect [1] [%] | Percent Effect [2] [%]
27 | O=C(C1CCN(c2snc3ccccc23)CC1)N1CCCCCC1 | 3.13 | -32.4
28 | O=C(Nc1ccc(CCN2CCC(O)CC2)cc1)C1CCOCC1 | -1.86 | -38.6
29 | CN(Cc1cnn(C)c1)C(=O)NC1CCC(O)CC1 (configuration not stated) | -5.01 | 12
30 | COCCN1CCN(C(=O)C2CC=CC2)Cc2cccnc21 | -1.63 | -23.9
31 | Cn1ccnc1CN1CCN(Cc2cc(C#N)ccc2F)CC1 | -5.71 | 17.6
32 | CN(Cc1ccc(OC(F)F)cc1)C(=O)CS(=O)(=O)c1ccc(Cl)cc1 | 0.524 | 15
33 | CC(C)CCC(C)NC(=O)c1ccc(OCC(N)=O)cc1 (configuration not stated) | 2.49 | -8.96
34 | CC(=O)N(Cc1noc(C)n1)C1CCN(Cc2ccncc2Cl)C1 (configuration not stated) | 1.27 | -3.88
35 | CC(=O)N1CCC2(CCN(C(=O)c3ccc(Cl)c(C(F)(F)F)c3)CC2)C1 | 4.41 | 11.4
36 | O=C(N[C@@H]1CN(Cc2cccs2)[C@@H]2CCCO[C@@H]21)C1CC1 | 4.13 | -24
37 | CCOCCNc1nc(C2CCCC2)nc2c1cnn2C | 5.12 | 1.57
38 | Cc1noc(C)c1CN1CC[C@@H](OCC2CC2)[C@@H](Cc2ccccc2)C1 | 0.779 | 16
39 | O=C(NCc1ccccc1CN1CCC(O)CC1)Nc1cccnc1 | 1.28 | -12.1
40 | Cc1cccc(CN2C(=O)CO[C@@H]3CN(Cc4nccn4C)C[C@H]32)c1 | -0.971 | -7.92
41 | Cc1cccc(-c2noc(CN3CCC(N4CCNC4=O)CC3)n2)c1 | 0.152 | 11.2
42 | Cc1noc(C(C)C)c1C(=O)N1CCOCC1CC(=O)c1ccco1 (configuration not stated) | 2.61 | -4.27
43 | Cc1nc(C2CCCN2CCCS(=O)(=O)N(C)C)no1 (configuration not stated) | -1.34 | -7.71
44 | COCCCN1CCCN(C(C)c2nc(C3CC3)no2)CC1 (configuration not stated) | -9.76 | -23.4
45 | Cc1nc(Nc2nccs2)cc(C2CCCN2C2CCOCC2)n1 (configuration not stated) | -3.08 | 3.58
46 | CCN(CC)CCNC(=O)c1cnc(C(C)(C)C)s1 | -0.45 | 17.4
47 | CSCC(C)(O)CNC(=O)c1ccc(Br)cc1F (configuration not stated) | 3.26 | 13.2
48 | CCC(=O)Nc1nnc(CCCOc2ccccc2)s1 | -2.47 | -12
49 | COc1ccc(CN2CCCC3(CCN(c4ccsc4)C3=O)C2)cc1 (configuration not stated) | 1.46 | -4.23
50 | CCS(=O)(=O)N(C)C1CCN(C(=O)c2cccc(Cl)c2)CC1 | -0.493 | 14.8
51 | CCC(C)c1noc(C2CCN(C(=O)c3cccs3)CC2)n1 (configuration not stated) | 4.84 | -48
52 | CC(C)c1nc(C2CCCN2C(=O)c2nccnc2N)no1 (configuration not stated) | -5.36 | -16.2

Row | Structure (SMILES) | Percent Effect [1] [%] | Percent Effect [2] [%]
53 | CCc1[nH]ncc1C(=O)N1CCCC(n2cccn2)C1 (configuration not stated) | -2.98 | 3.89
54 | COC(=O)c1cccn1C1CCN(C(=O)c2cc(C)ccc2O)CC1 | 3.4 | 21.2
55 | CC(C)(C)c1nc(CN2CCCC2Cn2cccn2)no1 (configuration not stated) | -2.09 | -50.8
56 | Cc1ccc(-c2cc(N)c(=O)n(CC(=O)NCC3CC3)n2)s1 | 4.48 | 3.54
57 | CCn1c(C2CCCN(Cc3nccn3CCOC)C2)nn(C)c1=O (configuration not stated) | 4.25 | 5.34
58 | Cc1ncsc1C(=O)NC1CCN(CCC(N)=O)CC1 | -2.4 | 13.9
59 | CCc1nc(CN(C)C2CCN(Cc3ccc(C#N)cc3F)C2)no1 (configuration not stated) | -1.38 | 20.3
60 | O=C(NCCn1ccc(-c2ccccn2)n1)C1CC1 | 2.14 | -6.67
61 | CCc1nc(CN2CCCC(N(C)Cc3cnn(C)c3)C2)no1 (configuration not stated) | 0.747 | -30.2
62 | Cn1ncc2c(=O)[nH]c(CN3CCCC3Cc3ccccc3)nc21 (configuration not stated) | 2.98 | 35.6
63 | COC1CCN(C(=O)Cc2csc(-c3ncccn3)n2)CC1 | -5.19 | 12.8
64 | CC(C)N1CCOCC2(CN(Cc3nccs3)CCO2)C1 (configuration not stated) | 2.14 | -11.3
65 | CCn1cc(NC(=O)NCC(O)c2ccccc2)cn1 (configuration not stated) | -0.4 | -5.7
66 | COCCN(Cc1ccoc1)C(=O)c1ccccc1Cl | 2.46 | 6.17
67 | COc1ccc(CN(Cc2cccnc2)CC2CCCO2)c(OC)c1 (configuration not stated) | -3.99 | -13.4
68 | CC(=O)N1CCC(C(=O)NCCN2CCCCC2)CC1 | -0.501 | -3.32
69 | CCc1noc(C(C)N(C)CC(=O)Nc2cccc(C)n2)n1 (configuration not stated) | -1.61 | -14.2
70 | O=C(c1ccsc1)N1CC[C@H]2C[C@@H](c3nnc(C4CC4)o3)O[C@@H]2C1 | 0.51 | -18.9
71 | Cn1nnc2c1C(COCc1ccccn1)CN(C(=O)c1cccs1)C2 (configuration not stated) | 0.388 | 13.7
72 | CNc1nc(CNC(=O)Nc2ccccc2SC)cs1 | -0.278 | 22.5
73 | Cc1nccc([C@@H]2C[C@@H]3CCN(S(C)(=O)=O)C[C@H]3O2)n1 | 2.92 | 11.1
74 | CCc1n[nH]c(C2CN(CC(=O)NCCc3ccsc3)CCO2)n1 (configuration not stated) | -5.2 | -20.2
75 | CC(C)c1nn(C)c(N2CCOCC2)c1CN[C@H](C)CO | -1.94 | 30.8
76 | Cc1cc(C)n(C2CCCN(C(=O)c3ccc(F)cc3F)C2)n1 (configuration not stated) | 7.84 | -0.315
77 | Cc1cc2nc(SCC(=O)N3CCCC3)n(C(C)C)c(=O)c2[nH]1 | 0.509 | -18
78 | O=C(CCc1ccccc1)NCC1CCN(Cc2ccsc2)CC1 | -3.19 | -9.05

Row | Structure (SMILES) | Percent Effect [1] [%] | Percent Effect [2] [%]
79 | CN(C)CC(=O)N1C[C@H]2CCC[C@@]2(COc2ccccn2)C1 | 1.75 | 13.5
80 | COc1cc(N2CC[C@H](O)[C@@H]2Cc2cnn(C)c2)ncn1 | -4.05 | -1.67
81 | Cc1nn(C)c(N(C)C)c1CNCc1cccc(OCCN(C)C)c1 | -1.92 | 27.4
82 | COc1cccc(C2CC(=O)Nc3nc(N)sc32)c1OC (configuration not stated) | 65.3 | -20
83 | COC(=O)CCNC(=O)C1CC(=O)N(C2CCCC2)C1 (configuration not stated) | 0.859 | -13.4
84 | CCc1nnc2n1CC(CNCc1ccncc1)CC2 (configuration not stated) | -3.51 | -13.5
85 | CNC(=O)Cc1ccc(NC(=O)NC(C)C(C)C)cc1 (configuration not stated) | -6.08 | -0.988
86 | O=C(N[C@@H]1CN(c2ncccn2)[C@@H]2CCCO[C@@H]21)c1cnccn1 | 7.31 | 2.14
87 | c1coc(-c2noc(CN3CCCC(Cn4cncn4)C3)n2)c1 (configuration not stated) | -6.28 | -10.4
88 | Cc1nc(Nc2nnc(C)s2)cc(C2CCCN2C)n1 (configuration not stated) | 2.4 | -26.6
89 | O=C(O)c1cc2c(nc1O)CC(c1cccs1)CC2=O (configuration not stated) | 2.79 | -19.6
90 | CCc1nc(CC(=O)N2CCN(c3cnccn3)CC2)cs1 | -3.74 | -11.5
91 | CN(C)c1ncccc1CNC(=O)N1CCCC1c1ccsc1 (configuration not stated) | 2.25 | 5.76
92 | CCCNC(=O)c1ccc2c(c1)C(=O)N(CC(C)C)C2=O | 1.59 | 3.24
93 | CCc1nc2n(n1)CC(NCc1ncc(-c3ccccc3)o1)CC2 (configuration not stated) | 0.562 | 9.14
94 | CCNC(=O)c1ccc2c(c1)nc1n2CCN(Cc2ccco2)C1 | 3.83 | -56
95 | Cc1ccc(-n2nnc(CC(=O)N3CCOCC3)c2C)cc1 | 2.26 | -28
96 | O=C(CCc1nccs1)N1CCN(c2ccc(Br)cn2)CC1 | 3.92 | 23.4
97 | COc1cccn(CC(=O)N(C)Cc2ccoc2)c1=O | -1.64 | 5.29
98 | Cc1cnc(N2CC3(CCN(C(=O)c4ccoc4)C3)C2)nc1 | 0.713 | -36.5
99 | CS(=O)(=O)NCC1CCCN(C(=O)c2ccc(Cl)o2)C1 (configuration not stated) | 1.23 | -7.98
100 | CCc1csc(C2CCCN(C(=O)c3c[nH]c(C)n3)C2)n1 (configuration not stated) | -0.0911 | -10.2
101 | CNC(=O)N1CC[C@H]2N(C)CC[C@@]2(C(=O)Nc2ccccc2)CC1 | -8.12 | 15.9

Source: ChEMBL document CHEMBL3988442, “University of Dundee, Small-Polar-MMV Screening Library” (2021)
